Measured values: PubChem BioAssay (NCATS)
Inconclusive results are not listed. Activity calls are given as the source filed them. Unless noted, calls follow the shape of the full dose curve.

Experiments:
[1] = qHTS drug screen for cell cycle checkpoint inhibitors in PARPi-resistant BRCA-mutant ovarian cancer cell lines. (AID 1963452); settings: PEO1/OlaR viability, CellTiter-Glo luminescence, 96 h, stronger effect = lower value
In short: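 PEO1, PEO4 and PEO1/OlaR ovarian cancer cells, 600 per well, exposed 96 h at 37C to a dilution series. Viability read by CellTiter-Glo luminescence, normalized to DMSO and empty wells; activity summarized as Z-AUC.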

[2] = biological target: Nuclear receptor subfamily 1 group I member 2 (Homo sapiens) (UniProt O75469); assay: Dual reporter qHTS for agonist of Pregnane X Receptor (hPXR) against the NCATS DSHEA and TCM libraries: Luminescence readout (AID 1920059; active = well fitted curve in the direction sought with a large enough effect; an effect the other way counts as inactive or inconclusive; also: 0% is about no effect); settings: hPXR dual reporter cells, luciferase luminescence agonist; series mostly up to 40 µM
Sequence of Nuclear receptor subfamily 1 group I member 2 (Homo sapiens) (O75469 whole entry, looked up): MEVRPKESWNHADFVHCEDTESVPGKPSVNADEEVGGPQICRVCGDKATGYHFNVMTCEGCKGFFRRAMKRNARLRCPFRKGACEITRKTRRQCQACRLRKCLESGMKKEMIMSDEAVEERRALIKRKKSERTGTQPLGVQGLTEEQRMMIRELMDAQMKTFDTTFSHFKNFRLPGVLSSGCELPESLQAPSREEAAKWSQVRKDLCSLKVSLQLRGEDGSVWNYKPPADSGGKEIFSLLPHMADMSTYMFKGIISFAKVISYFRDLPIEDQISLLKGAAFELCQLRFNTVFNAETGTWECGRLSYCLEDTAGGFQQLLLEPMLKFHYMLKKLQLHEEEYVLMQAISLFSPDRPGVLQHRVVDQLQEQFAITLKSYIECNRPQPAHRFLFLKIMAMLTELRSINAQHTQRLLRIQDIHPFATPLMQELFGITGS
Excerpt: Assay Development and Screening Technology Laboratory (ADST)
National Center for Advancing Translational Sciences (NCATS), Rockville, MD
National Institute of Health (NIH), Bethesda, Maryland
Dietary Supplements and Natural Products have minor oversight of their safety and efficacy. We assembled a collection of Dietary Supplements and Natural Products (DSNP) as well as Traditional Chinese Medicinal (TCM) Plant extracts, which were screened against an in vitro panel of assays, including a liver cytochrome p450 enzyme panel, CAR/PXR signaling pathways, and P-gp transporter assays, to assess their activity. This pipeline facilitated the interrogation of Natural Product-Drug Interaction (NaPDI) through prominent metabolizing pathways. In addition, we compared the activity profiles of the DSNP/TCM substances with those of an approved drug collection. […] Overall, we highlight four significant bioactivity profiles (measured by p-values) as examples of this prediction. […] To profile potential P-gp activity, a differential cell viability was measured against two cell lines: a parental KB-3-1 human cervical adenocarcinoma cell line and the drug-resistant subline KB-8-5-11 that overexpresses P-gp. […]
8; Read; Fluorescence; ViewLux plate reader. […]
11; Read; Luminescence; ViewLux plate reader. […]

[3] = biological target: Nuclear receptor subfamily 1 group I member 2 (Homo sapiens) (UniProt O75469); assay: Dual reporter qHTS for antagonist of Pregnane X Receptor (hPXR) against the NCATS DSHEA and TCM libraries: Luminescence Readout (AID 1920060; active = well fitted curve in the direction sought with a large enough effect; an effect the other way counts as inactive or inconclusive;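 also: HepG2 cells carrying hPXR luciferase reporter stimulated with rifampicin at 2 µM; 0% is about no effect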); settings: hPXR dual reporter cells, luciferase luminescence, antagonist mode; series mostly up to 40 µM
In short: (§1)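 HepG2 hPXR-Luc, 2000 cells/well, charcoal-stripped FBS medium; 5 h attach; RIF 2 uM final; 24 h 37C/5% CO2; CellTiter-Fluor 1 h, fluor 405/540; ONE-Glo 30 min RT, lum.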

[4] = Dual reporter qHTS for antagonist of Pregnane X Receptor (hPXR) against the NCATS DSHEA and TCM libraries: Fluorescence Readout (AID 1920061; active = well fitted curve in the direction sought with a large enough effect; an effect the other way counts as inactive or inconclusive; also: 0% is about no effect); settings: PXR dual reporter cells, antagonist mode; series mostly up to 40 µM
In short: as §1

[5] = qHTS for identification of novel therapeutic agents for treatment of microphthalmiaassociated transcription factor (MiT) renal cell carcinoma (RCC) (AID 1963991); settings: CellTiter-Glo, 48 h, stronger effect = lower value;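 also: curves scaled with 100% = DMSO viability and 0% = empty wells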
In short: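 UOK109/UOK124/UOK145 (TFE3 fusions, three partners); 500 cells/well; MIPE v4.0, 1912 cpds, 11 conc.; 48 h, 37 C; CellTiter-Glo, 15 min RT; lum. Norm.: DMSO 100%, empty 0%.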

[6] = measured here: PEO1 parental Z-AUC
[7] = TFE3-RCC UOK109 viability, measured here: UOK109 Z-AUC
[8] = TFE3-RCC viability, measured here: UOK124 Z-AUC
[9] = TFE3-RCC viability, measured here: UOK145 Z-AUC

CC(C)c1cnn2c(NCc3ccccc3)cc(NCCCCCCN)nc12
Z-AUC [1]: 1.27 (inactive) | Z-AUC [1, 6]: 1.33 | Z-AUC ([1]; measured here: PEO4 Z-AUC): 1.15

Oc1cc2c(cc1O)C1c3ccc(O)c(O)c3OCC1(O)C2 (stereo unspecified)
Z-AUC [1]: 1.52 (inactive) | Z-AUC [1, 6]: 1.33 | Z-AUC ([1]; measured here: PEO4 Z-AUC): 1.39

CCc1ccc(C(=O)Nc2cc(CN3CCN(C)CC3)cc(C(F)(F)F)c2)cc1C#Cc1cnc2ccnn2c1
Z-AUC [1]: -0.668 (inactive) | Z-AUC [1, 6]: -1.24 | Z-AUC ([1]; measured here: PEO4 Z-AUC): -0.914

O=C(O)c1ccc(Nc2ncc3c(n2)-c2ccc(Cl)cc2C(c2c(F)cccc2F)=NC3)cc1
Z-AUC [1]: 0.584 (inactive) | Z-AUC [1, 6]: 0.311 | Z-AUC ([1]; measured here: PEO4 Z-AUC): -0.364

Nc1ccc(C(=O)Nc2cccc(-c3nc(N4CCOCC4)c4oc5ncccc5c4n3)c2)cn1
Z-AUC [1]: 0.0788 (inactive) | Z-AUC [1, 6]: -0.164 | Z-AUC ([1]; measured here: PEO4 Z-AUC): 0.731

C[C@](Cc1c[nH]c2ccccc12)(NC(=O)OC1C2CC3CC(C2)CC1C3)C(=O)NC[C@H](NC(=O)CCC(=O)O)c1ccccc1 (stereo partly specified)
Z-AUC [1]: -0.246 (inactive) | Z-AUC [1, 6]: -0.184 | Z-AUC ([1]; measured here: PEO4 Z-AUC): -0.0323

CC(C)(N)c1ccc(-c2nc3ccccc3nc2-c2ccccc2)cc1
Z-AUC [1]: 0.345 (inactive) | Z-AUC [1, 6]: 0.18 | Z-AUC ([1]; measured here: PEO4 Z-AUC): 0.291

NC(=O)Nc1cc(-c2ccc(CN3CCOCC3)cc2)sc1C(N)=O
Z-AUC [1]: 0.59 (inactive) | Z-AUC [1, 6]: 0.476 | Z-AUC ([1]; measured here: PEO4 Z-AUC): 0.41

O=C1c2c(O)cccc2[C@@H]([C@@H]2O[C@H](CO)[C@@H](O)[C@H](O)[C@H]2O)c2cc(CO)cc(O)c21
outcome [2]: inactive | outcome [3]: inactive | outcome [4]: inactive | z-score [5, 7]: 0.509 | z-score [5, 8]: 0.726 | z-score [5, 9]: 0.571

Oc1ccc([C@@H]2Oc3ccc(O)cc3[C@@H]3CCC[C@@H]32)cc1
Z-AUC [1]: 0.648 (inactive) | Z-AUC [1, 6]: -0.25 | Z-AUC ([1]; measured here: PEO4 Z-AUC): -0.0299

Cc1ccc(-n2[nH]c(C)c(N=Nc3cccc(-c4cccc(C(=O)O)c4)c3O)c2=O)cc1C
Z-AUC [1]: -0.217 (inactive) | Z-AUC [1, 6]: -0.314 | Z-AUC ([1]; measured here: PEO4 Z-AUC): 0.208

FC(F)c1nc2ccccc2n1-c1nc(N2CCOCC2)nc(N2CCOCC2)n1
Z-AUC [1]: -1.24 (inactive) | Z-AUC [1, 6]: -1.07 | Z-AUC ([1]; measured here: PEO4 Z-AUC): -0.858

COc1cc(C(C)C)c(Oc2cnc(NC(CO)CO)nc2N)cc1I
Z-AUC [1]: 0.743 (inactive) | Z-AUC [1, 6]: 1.44 | Z-AUC ([1]; measured here: PEO4 Z-AUC): 1.02

C=CC(=O)N1CCc2ccc(-n3c(=O)ccc4cnc5ccc(-c6cnn(C)c6)cc5c43)cc21
Z-AUC [1]: -0.366 (inactive) | Z-AUC [1, 6]: -0.285 | Z-AUC ([1]; measured here: PEO4 Z-AUC): -0.334

CC(C)Oc1ccc(C(=O)N[C@H](CNC(=O)CN(C)C)Cc2ccc(-c3cn4cccc([C@H](C)O)c4n3)cc2)cc1Cl
Z-AUC [1]: -1.44 (inactive) | Z-AUC [1, 6]: -0.733 | Z-AUC ([1]; measured here: PEO4 Z-AUC): -1.18

C=C(C)[C@@H]1CC[C@]2(C(=O)O)CC[C@]3(C)[C@H](CC[C@@H]4[C@@]5(C)CC[C@H](O)C(C)(C)[C@@H]5CC[C@]43C)[C@@H]12
outcome [4]: inactive | Z-AUC [1]: 1.23 (inactive) | Z-AUC [1, 6]: 0.622 | Z-AUC ([1]; measured here: PEO4 Z-AUC): 0.86 | z-score [5, 7]: 0.38 | z-score [5, 8]: 0.714 | z-score [5, 9]: 0.25

C[C@@]12C[C@@]3(O)O[C@@H](O1)[C@]1(COC(=O)c4ccccc4)[C@@H]3C[C@@]12O[C@@H]1O[C@H](CO)[C@@H](O)[C@H](O)[C@@H]1O
outcome [3]: inactive | outcome [4]: inactive | z-score [5, 7]: -0.0471 | z-score [5, 8]: 0.702 | z-score [5, 9]: -0.0246

O=C(Nc1nnc(-c2ccco2)o1)c1cc(-c2ccccc2)nc2ccccc12
Z-AUC [1]: 1.38 (inactive) | Z-AUC [1, 6]: 0.606 | Z-AUC ([1]; measured here: PEO4 Z-AUC): 0.601

NC1=N[C@H]2[C@H](CS[C@H]2CCCCC(=O)O)N1
Z-AUC [1]: -0.195 (inactive) | Z-AUC [1, 6]: 0.0828 | Z-AUC ([1]; measured here: PEO4 Z-AUC): 0.00068

COc1ccc(C(C)=O)c(O)c1
outcome [2]: inactive | outcome [3]: inactive | outcome [4]: inactive

Oc1cc(-c2nc(-c3ccccc3)[nH]c2-c2ccncc2)ccc1Cl
Z-AUC [1]: -0.516 (inactive) | Z-AUC [1, 6]: -0.935 | Z-AUC ([1]; measured here: PEO4 Z-AUC): -1.11

CN(CC(=O)N(Cc1ccc(C2CCCCC2)cc1)c1ccc(C(=O)O)c(O)c1)S(=O)(=O)c1c(F)c(F)c(F)c(F)c1F
Z-AUC [1]: 0.87 (inactive) | Z-AUC [1, 6]: 0.115 | Z-AUC ([1]; measured here: PEO4 Z-AUC): 0.274

CCNC(=O)c1cc2c(-c3cc(OCCN4CCCC4)c(Cl)cc3Cl)nc(N)nc2s1
Z-AUC [1]: -0.792 (inactive) | Z-AUC [1, 6]: -0.714 | Z-AUC ([1]; measured here: PEO4 Z-AUC): -0.886

NC(=O)N1CCC(CC(=O)N2CCC([C@H]3c4ncc(Br)cc4CCc4cc(Cl)cc(Br)c43)CC2)CC1
Z-AUC [1]: -0.923 (inactive) | Z-AUC [1, 6]: -0.883 | Z-AUC ([1]; measured here: PEO4 Z-AUC): -0.991

CCN(CC)CCCCNc1ncc2c(n1)N(C)C(=O)N(c1c(Cl)c(OC)cc(OC)c1Cl)C2
Z-AUC [1]: 0.806 (inactive) | Z-AUC [1, 6]: 1.27 | Z-AUC ([1]; measured here: PEO4 Z-AUC): 0.972

O=C(NC1CC1)c1cccc(-c2ccc3c(NC(=O)C4CC4)n[nH]c3c2)c1
Z-AUC [1]: -1.31 (inactive) | Z-AUC [1, 6]: -0.612 | Z-AUC ([1]; measured here: PEO4 Z-AUC): -0.0864

O=S(=O)(O)CCSSCCS(=O)(=O)O
Z-AUC [1]: -0.0996 (inactive) | Z-AUC [1, 6]: 0.123 | Z-AUC ([1]; measured here: PEO4 Z-AUC): 0.876

CC(C)[C@H](CO)Nc1nc(Nc2cccc(Cl)c2)c2ncn(C(C)C)c2n1
Z-AUC [1]: 0.56 (inactive) | Z-AUC [1, 6]: 0.0457 | Z-AUC ([1]; measured here: PEO4 Z-AUC): 0.284

COc1cc(O)c2c(c1)C1OC1C[C@H](O)[C@H](O)C(=O)C=CC[C@H](C)OC2=O (stereo partly specified)
Z-AUC [1]: 0.145 (inactive) | Z-AUC [1, 6]: -0.101 | Z-AUC ([1]; measured here: PEO4 Z-AUC): -0.574
